# TDP1 cell noCPT = qHTS for Inhibitors of human tyrosyl-DNA phosphodiesterase 1 (TDP1): qHTS in cells in absence of CPT; DT40 Tdp1-/- hTDP1 cells, no CPT, ATP luminescence, 48 h; Potency, µM (top dose mostly 46.2 µM), inactives show top-dose activity change, negative = growth inhibition, actives largely listed as inhibitors; 15% of 420,000 active; further: on the % scale 0 is the no-effect control and ±100 the full control effect; nearly all actives have a fitted effect of over 55% in size
#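 Growth kinetics read by CellTiter-Glo luminescence after ≥48 hr at 37 °C. Cells: DT40 Tdp1-/- stably carrying human TDP1, 400 per well, compound exposure in the absence of CPT (DMSO vehicle).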
# DT40 TDP1 CPT = growth inhibition of DT40 Tdp1-/-;hTDP1 cells with camptothecin (screen for TDP1 inhibitors). chicken DT40 Tdp1-/-;hTDP1 cells + 20 nM CPT, ATP luminescence, 48 h. Potency, µM (titrated, usually from 46.2 µM), inactives show at the top dose activity change, negative = growth inhibition, actives largely listed as inhibitors. 12% of 420,000 active; further: on the % scale 0 is the no-effect control and ±100 the full control effect; nearly all actives have a fitted effect of over 55% in size
#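 Chicken DT40 Tdp1-/- cells stably complemented with human TDP1 were seeded at 400 cells/well in medium containing 20 nM camptothecin, exposed to pin-transferred compounds, and grown at 37 °C for at least 48 hr. Viability was read as ATP luminescence.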
# TDP1 block = blocks human tyrosyl-DNA phosphodiesterase 1; Q9NUW8; recombinant TDP1, AlphaScreen DNA substrate cleavage; Potency, µM (series often up to 130 µM), for inactives: at the highest dose activity change, negative = inhibition, actives largely listed as inhibitors; 0.28% of 350,000 active; AID 485290; further: on the % scale 0 is the no-effect control and ±100 the full control effect; nearly all actives have a fitted effect of over 40% in size
# Target sequence (Q9NUW8 whole entry, looked up): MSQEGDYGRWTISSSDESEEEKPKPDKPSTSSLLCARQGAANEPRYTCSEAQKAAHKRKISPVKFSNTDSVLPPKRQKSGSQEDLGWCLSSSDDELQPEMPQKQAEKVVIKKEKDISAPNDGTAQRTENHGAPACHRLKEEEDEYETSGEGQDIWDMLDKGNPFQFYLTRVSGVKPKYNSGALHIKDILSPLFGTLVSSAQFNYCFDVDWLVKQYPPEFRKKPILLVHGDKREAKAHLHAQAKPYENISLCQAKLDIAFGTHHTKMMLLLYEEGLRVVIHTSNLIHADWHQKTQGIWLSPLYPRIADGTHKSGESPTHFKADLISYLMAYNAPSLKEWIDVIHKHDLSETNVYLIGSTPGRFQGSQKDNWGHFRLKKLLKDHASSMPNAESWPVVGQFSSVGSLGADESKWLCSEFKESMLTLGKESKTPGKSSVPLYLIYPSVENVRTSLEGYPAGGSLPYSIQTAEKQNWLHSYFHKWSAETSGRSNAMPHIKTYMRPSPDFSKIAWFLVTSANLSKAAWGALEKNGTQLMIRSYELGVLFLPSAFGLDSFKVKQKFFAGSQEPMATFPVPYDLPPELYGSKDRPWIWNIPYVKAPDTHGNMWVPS
#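 Enzyme-compound mixtures sat 15 min at room temperature, followed by a 5 min reaction with 15 nM final substrate and 10 min with AlphaScreen beads. Recombinant human Tdp1 was used at 1 nM final.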
# ClpP mod = qHTS Assay for Activators of ClpP; ATP-dependent Clp protease proteolytic subunit (Bacillus subtilis (strain 168)), P80244; 1.9% of 340,000 active; purified B. subtilis ClpP, FRET peptide cleavage, 20 min; Potency, µM (series often up to 57.5 µM), inactives show at the highest dose activity change, negative = active; active means well fitted falling curve with a large enough effect; inconclusive means small, poorly fitted or top-dose-only effect; inactive means no such curve, though single readings can be large or run the other way; further: the source files actives as falling curves though it sought activators and does not explain the sign; nearly all actives have a fitted effect of over 65% in size
#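 FRET quenching reversal measured ClpP activation: 10 microg/mL B. subtilis ClpP at pH 8 with the FRET-FV decapeptide, read at 430 nm after 320 nm excitation. The 20-min minus 0-min signal was scaled between DMSO/no-enzyme wells and ADEP (5.8 microM final).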
# Starred values were filed as active, the others as inactive; ? = inconclusive; nt = not tested or not shown; [ ] = another dose, or the depositor's remark. Hits are enriched below; roughly 17% of the tested compounds scored in any of these assays. Unless noted, the call rests on the fitted dose curve; in most records, active means well fitted curve in the direction sought with a large enough effect; inconclusive means small, poorly fitted or top-dose-only effect, or another doubt; inactive means no such curve, though single readings can be large; an effect the other way counts as inactive or inconclusive. Potency means the concentration at half of the fitted maximal effect.
SMILES,TDP1 cell noCPT,DT40 TDP1 CPT,TDP1 block,ClpP mod
CCOC(=O)N1CCC(N(CCN(C)C)C(=S)Nc2ccc(Oc3ccccc3)cc2)CC1,-22.8%,-8.9%,4.7%,nt
COC(=O)C1=CNC=C(C(=O)OC)C1c1ccc(C(=O)OC)cc1,-9.5%,0.5%,4.8%,28.2µM*
CCOc1ccc(NC(=O)Cn2c(=O)n(Cc3ccc(C(=O)NCc4ccc(C)cc4)cc3)c(=O)c3ccccc32)cc1,14.6µM*,16.4µM*,2.5%,-2.2%
COc1cccc(C)c1NC(=O)C(OC(=O)CNC(=O)c1ccccc1)c1ccccc1 (stereo unspecified),nt,nt,1.1%,nt
CC(C)C1C(=O)N(Cc2cn(Cc3ccco3)nn2)CCS(=O)(=O)N1Cc1ccc(-c2ccncc2)cc1 (stereo unspecified),-14.9%,-12.5%,nt,-0.5%
COc1ccc(N2CCN(C(CNC(=O)c3ccco3)c3cccnc3)CC2)cc1 (stereo unspecified),?,?,1.0%,-1.9%
CCn1cc(C(=O)N2CCN(c3cccc(C)c3C)CC2)c2cc(OC)c(OC)cc2c1=O,20.6µM*,20.6µM*,8.8%,-9.6%
COC(=O)C1=CN(c2cccc(OCc3ccccc3)c2)C(N)=C(C#N)C1c1cccc(F)c1 (stereo unspecified),23.1µM*,13µM*,nt,-15.6%
CC(C)C1C(=O)N(Cc2cn(CC3CCCCC3)nn2)CCS(=O)(=O)N1Cc1ccc(-c2ccc(Cl)cc2)cc1 (stereo unspecified),7.31µM*,9.2µM*,nt,-0.4%
O=C(Cc1ncc(C(F)(F)F)cc1Cl)NCCc1ccccn1,-24.1%,-24.4%,0.0%,nt
Cc1ccc(C2C=C(c3ccccc3)Nc3nc(NS(=O)(=O)c4ccc(C)cc4)nn32)cc1 (stereo unspecified),?,?,7.0%,-6.2%
CCSc1ccc(-c2cccc([N+](=O)[O-])c2)nn1,-18.7%,11.9%,5.8%,nt
Cc1nn(-c2ccccc2)c2sc(C(=O)n3cccn3)cc12,-7.3%,-0.6%,2.1%,?
OCCN1CCN(c2nc(-c3ccccc3O)nc3ccccc23)CC1,16.4µM*,-8.0%,nt,nt
Cc1cc(OCCCn2c(CCNC(=O)C3CCCCC3)nc3ccccc32)ccc1Cl,7.31µM*,6.51µM*,5.1%,0.9%
Cc1ccc(Cl)cc1N1CCN(C(=O)COCc2cc(-c3ccc4c(c3)OCO4)on2)CC1,-25.2%,-1.2%,1.2%,?
Cc1cccc(N(C)C(=O)C2CCC(CNS(=O)(=O)c3cccc4nsnc34)CC2)c1 (stereo unspecified),-29.0%,?,4.6%,1.0%
CN(CCC#N)C(=O)COC(=O)c1ccc(CNS(=O)(=O)c2ccc(F)c(Cl)c2)cc1,-4.5%,8.1%,-5.7%,-1.0%
COc1ccc(C(C)=O)cc1CN1C(=O)C(Cc2ccccc2)ON=C1c1ncccc1C (stereo unspecified),?,20.6µM*,nt,0.9%
O=C(COc1ccc(Cl)cc1)N(Cc1ccccc1)c1nc(-c2ccccc2)cs1,25.9µM*,?,2.9%,-2.0%
COc1cccc(NC(=O)c2ccccc2N2C(=O)C3C4C=CC(C5CC45)C3C2=O)c1 (stereo unspecified),-0.9%,-20.2%,-2.8%,-2.1%
CC1(C(=O)Nc2cccc(Oc3ccccc3)c2)CCN1Cc1cccc2c1OCO2 (stereo unspecified),?,?,nt,-3.7%
O=c1c(N2CCc3ccccc3C2)csc2ccc(Cl)cc12,?,?,4.1%,?
CCOc1ccc(-n2ccn3c(CC(C)CC(=O)O)nnc3c2=O)cc1 (stereo unspecified),8.1%,-1.1%,0.9%,0.6%
CCCN1CCN(C(=O)c2ccc(S(=O)(=O)N(C)c3ccccc3OC)cc2)CC1,-4.0%,?,nt,0.7%
SMILES,TDP1 cell noCPT,DT40 TDP1 CPT,TDP1 block,ClpP mod
CCOC(=O)CNC(=O)Nc1nnc(-c2ccc(OCC)cc2)o1,0.7%,-2.6%,nt,6.31µM*
CC1(C(=O)NCc2ccccc2)CCC(=O)N1CCCn1ccnc1 (stereo unspecified),-5.1%,0.9%,nt,-1.4%
CC(=O)N1CCCc2cc(S(=O)(=O)N3CCCC(C(=O)NCc4ccccc4Cl)C3)ccc21 (stereo unspecified),25.9µM*,20.6µM*,3.0%,0.1%
O=C1c2ccccc2NC(c2cccc(O)c2)N1Cc1ccco1 (stereo unspecified),?,?,1.9%,3.8%
Cc1ccc(NC(=O)CN2C(=O)c3ccccc3C2=O)cc1,0.9%,-1.6%,nt,28.2µM*
Cc1ncc2c(c1CNC(=O)c1ccccc1F)CCN(C(=O)c1ccccc1-n1cccn1)C2,-28.6%,11.0%[9.04 µM],nt,nt
Cc1cc(NC(=O)CN2CCc3ccccc3C2)nc2c1c(=O)oc1ccccc12,18.4µM*,20.6µM*,nt,-21.6%
Cc1csc(NC(=O)c2ccc(C(=O)Nc3nc(C)cs3)cc2)n1,nt,nt,-1.3%,nt
CCOc1ccccc1NC(=O)CSc1nc2ccccc2c2nc(CCn3cncc3C)nn12,23.1µM*,?,-1.5%,-0.4%
CN(C)S(=O)(=O)c1ccc(C(=O)OCC2CCCO2)cc1 (stereo unspecified),6.2%,-2.6%,nt,-1.3%
O=C(Oc1csc(=S)n1C(=O)c1ccccc1)c1ccccc1,?,?,0.0%,8.91µM*
Cc1cc2oc(=O)cc(-c3cc4ccccc4o3)c2cc1O,23.1µM*,25.9µM*,nt,0.4%
COc1ccc(-c2cc(C(F)(F)F)nc(SCC(=O)N(C)Cc3cn(C)nc3C)n2)cc1OC,11.6µM*,18.4µM*,-1.9%,?
Cc1ccc(/C=C/C(=O)c2ccc([N+](=O)[O-])o2)cc1,2.06µM*,1.64µM*,0.3%,-1.4%
O=C(O)c1ccc(-c2sc(Nc3ccccc3)n[n+]2-c2ccc(F)cc2)cc1,-7.9%,-1.3%,nt,-0.3%
COc1ccc(Nc2c(-c3ccco3)nc3ccc(C)cn23)cc1,-15.1%,-21.4%,7.9%,-27.2%

# Source: PubChem BioAssay (National Center for Advancing Translational Sciences (NCATS))
